# Screens deposited in PubChem by National Center for Advancing Translational Sciences (NCATS).
# Shiga inhibitor: blocks Shiga toxin action in Vero cells; Vero cells, Shiga toxin protein synthesis inhibition reporter; inhibition, % at 38.7 µM; actives 9.2% (n = 290,000); AID 2315; in the data active = inhibition mostly above about 28%, no sharp cut-off; inactive = mostly below about 43%; also: 0% is about no effect
# Sm TGR inh: blocks Schistosoma mansoni thioredoxin glutathione reductase | purified TGR, DTNB reduction, TNB absorbance 405 nm | Potency, µM (series often up to 114 µM), without a hit: at the highest dose activity change, negative = inhibition, actives largely listed as inhibitors | actives 3% (n = 360,000); active = well fitted inhibition curve with a large enough effect; inconclusive = small, poorly fitted or top-dose-only effect; inactive = no such curve, though single readings can be large or run the other way; also: potency is read from the fitted curve at half-maximal effect; % is scaled to controls: 0 for no effect and ±100 for the full control effect; nearly all actives have a fitted effect of over 60% in size
#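 First, TGR (20 nM dispensed) and NADPH were mixed with compound. Second, a 15 min room-temperature incubation followed. Third, further NADPH and then DTNB were added to start the reaction. Finally, TNB absorbance was monitored kinetically.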
# CHX counter: affects cycloheximide protein synthesis inhibition readout, counter-screen. actives 12% (n = 300,000). cell reporter, cycloheximide protein synthesis inhibition counterscreen. max response, %; in the data active = max response mostly above about 13%, no sharp cut-off; inactive = mostly below about 14%; also: read at 38.3 µM for the half of the compounds with a filed dose; 0% is about no effect
# FMDV antiviral: blocks foot and mouth disease virus; FMDV antiviral cell-based qHTS; Potency, µM (highest dose often 57.9 µM), for inactives: at the highest dose activity change, negative = inhibition, hits mostly inhibitors; actives 1.2% (n = 410,000); calls by dose curve; tested in HEK293T cells; also: read-out not given here; potency is read from the fitted curve at half-maximal effect; % is scaled to controls: 0 for no effect and ±100 for the full control effect; nearly all actives have a fitted effect of over 45% in size
# Starred values were filed as active, the others as inactive; u = inconclusive; x = not tested or not shown. This is a sample that favours compounds with a hit; in the whole collection about 12% have one here.
SMILES,Shiga inhibitor,Sm TGR inh,CHX counter,FMDV antiviral
CCOC(=O)c1cc(-c2ccc(N)cc2)sc1N,66*,-7%,54*,42%
Cc1ccc2nc(-c3ccc(NC(=O)CSc4nccc(=O)[nH]4)cc3)sc2c1,117*,x,37*,19%
O=C(O)c1ccc2c(c1)OCO2,x,x,x,-6%
COCCCNc1ncnc2ccc(C)cc12,39*,-20%,15*,-29%
O=C(c1cccc(-c2ccc(O)cc2)c1)N1CCOCC1,22,-7%,13*,29%
COCCn1c(CNC(=O)c2ccccc2C)nc2cccnc21,x,1%,x,-13%
Oc1ccc(C=Nc2ccc3ncccc3c2)c(O)c1,106*,u,56*,x
CCC(=O)c1cc(F)c(N2CCN(C(=O)c3ccco3)CC2)cc1C,45*,5%,24*,-16%
C=CCOc1ccc(/C=C/C(C)=N\O)cc1,85*,-15%,50*,14%
O=C1Nc2c(c(=O)[nH]c(=O)n2-c2ccc(Cl)cc2)C1(NS(=O)(=O)c1ccccc1)C(F)(F)F (stereo not given),x,-2%,x,11%
OC(C#CCN1CCCCCC1)(c1ccccc1)c1cccnc1 (stereo not given),-3,14µM*,-1,-6%
Cc1ccc(NC(=O)CN2C(=O)COc3ccc(S(=O)(=O)NC4CCCC4)cc32)cc1N(C)C,x,6%,x,0%
CCOc1ccc(-c2c(=O)n(OCc3ccccn3)c3ccccc3[n+]2[O-])cc1,50*,4%,17,44%
Cc1cc(C)cc(NC(=S)NC2CC3CCCC(C2)N3C2CC2)c1 (stereo not given),-3,x,1,-3%
O=C(NC1CC1)c1ccc(-c2nc3ccccc3s2)s1,38*,2%,24,u
COc1ccc(NC(=O)Nc2ccc(OC)cc2)cc1,67*,1%,22*,38%
COc1ccc(N2CCOCC2)c(NC(=O)c2ccc(Br)o2)c1,-4,0%,-2,u
O=C(O)C1CCC1C(=O)Nc1nc(-c2ccc(Cl)s2)cs1 (stereo not given),-2,-10%,0,3%
CC1=NN(c2ccccc2)C(=O)/C1=C\c1ccc(Oc2ccc([N+](=O)[O-])cc2[N+](=O)[O-])cc1,-9,13µM*,-2,u
Cc1cc(NC(=O)c2cccc(F)c2)ncc1NC(=O)c1ccco1,50,-10%,21*,-5%
COc1ccccc1-c1cc2nc(C)cc(C)n2n1,57*,26%,17,37%
C/C(=N\Nc1nc(-c2cc(C)ccc2C)cs1)c1cc2ccccc2oc1=O,2,-3%,1,-13%
Cc1ccc(N2CCN(C(=O)c3cn(C)c4ccc(S(=O)(=O)N5CCCC5)cc4c3=O)CC2C)cc1 (stereo not given),x,3%,x,12%
O=C(Nc1ccc(F)c(F)c1)C1CCN(S(=O)(=O)c2cccc3nonc23)CC1,-3,-8%,4,20µM*
Cc1nc(SCCOc2ccc(F)cc2)c2ccccc2n1,79*,8%,25*,8%
SMILES,Shiga inhibitor,Sm TGR inh,CHX counter,FMDV antiviral
COc1ccc(CCNC(=O)c2cc(COc3c(C)cccc3C)on2)c(OC)c1,65*,-5%,77*,20%
O=[N+]([O-])c1cccc(-c2ccc(/C=N/NC(=S)NCc3ccco3)o2)c1,26,-27%,5,-28%
CCOc1ccc(NC(=O)NCc2ccc3c(c2)CCN3C(C)=O)cc1,x,-10%,x,-23%
CC(C)n1cnc2c(oc3ccccc32)c1=O,67*,-11%,32*,66%
CCc1nc(SCc2ccc(OC)cc2)n[nH]1,32*,13%,30*,75%
CCc1ccc(CNC(=O)c2ccc(Cn3c(=O)c4cccn4c4cccnc43)cc2)cc1,x,3%,x,-23%
CCOc1ccc(/C=c2\sc3nc(-c4ccco4)nn3c2=O)cc1OCC,-2,u,3,-7%
Cc1ccc(CCNC(=O)Cn2c(-c3cccs3)cc3ccccc32)cc1,x,-2%,x,-23%
O=C(Nc1ccc2c(c1)OCCO2)c1cnc2n(c1=O)CCS2,18,-4%,30*,21%
CC(C)CN(C)C(=O)CCc1nnc(Cc2cccc(C(F)(F)F)c2)o1,109*,0%,47*,27%
